Test results reported in the supplement of paper PMC3342239.
Counter-ions that a name gives are not always drawn.

system: Saccharomyces cerevisiae; assay: fraction of cells in G1 phase (DNA content, flow cytometry); higher = more cells with unreplicated DNA (G1 delay); conditions: temperature: 30 C; YPD; BY4741 PDR5+ SNQ2+; drug added to: actively dividing cells; 4.33 h
In short: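 For the G1 fraction, the Dean-Jett-Fox G1 peak area was divided by the sum of the G1 and G2/M areas. S. cerevisiae in YPD at 30°C received library drugs and was fixed 6–7 h later for sensitized JTY2953 (diluted 1∶200 from overnight, final 20 µg/ml), 6 h later for dividing JTY2953, or 4.33 h later for BY4741. Fixed cells were stained with SYTOX Green and 10,000 events recorded by flow cytometry.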

In order of rising “fraction of cells in G1 phase” value:
1. CC(=O)[C@]1(O)Cc2c(O)c3c(c(O)c2[C@@H](O[C@H]2C[C@H](N)[C@H](O)[C@H](C)O2)C1)C(=O)c1ccccc1C3=O [Idarubicin] (40.2005 µM)  0.14
2. CN(C)CCCN1c2ccccc2Sc2ccc(Cl)cc21 [Chlorpromazine HCl] (62.7212 µM)  0.373
3. CO[C@@]12[C@H](COC(N)=O)C3=C(C(=O)C(C)=C(N)C3=O)N1C[C@@H]1N[C@@H]12 [Mitomycin c] (59.8203 µM)  0.399
4. O=C1CCc2ccc(OCCCCN3CCN(c4cccc(Cl)c4Cl)CC3)cc2N1 [Aripiprazole] (44.6034 µM)  0.411
5. CCc1nn(CCCN2CCN(c3cccc(Cl)c3)CC2)c(=O)n1CCOc1ccccc1 [Nefazodone] (42.5515 µM)  0.422
6. CNCCC(Oc1ccc(C(F)(F)F)cc1)c1ccccc1 (stereo not given) [Fluoxetine HCl] (64.655 µM)  0.43
7. O=c1[nH]c2ccccc2n1CCCN1CCN(C(c2ccccc2)c2ccccc2)CC1 [Oxatomide] (46.886 µM)  0.433
8. CN1CCN(C2=Nc3cc(Cl)ccc3Nc3ccccc32)CC1 [Clozapine] (61.1935 µM)  0.437
9. OC(Cn1cncn1)(Cn1cncn1)c1ccc(F)cc1F [Fluconazole] (65.3004 µM)  0.441
10. Fc1ccc(C(c2ccc(F)cc2)N2CCN(C/C=C/c3ccccc3)CC2)cc1 [Flunarizine-2HCl] (41.8936 µM)  0.442
11. C[C@]12CCC(=O)C=C1C=C[C@@H]1[C@@H]2CC[C@@]2(C)[C@H]1CC[C@@]21CCC(=O)O1 [Canrenone] (58.7429 µM)  0.453
12. COC(=O)[C@H](c1ccccc1Cl)N1CCc2sccc2C1 [Clopidogrel sulfate] (62.1449 µM)  0.459
13. CC1=C(/C=C/C(C)=C/C=C/C(C)=C/C(=O)Nc2ccc(O)cc2)C(C)(C)CCC1 [Fenretinide] (51.0779 µM)  0.462
14. Fc1ccc([C@@H]2CCNC[C@H]2COc2ccc3c(c2)OCO3)cc1 [Paroxetine HCl] (60.7211 µM)  0.468
15. C=C1/C(=C\C=C2/CCC[C@]3(C)[C@@H]([C@H](C)CCCC(C)C)CC[C@@H]23)C[C@@H](O)C[C@@H]1O [Alfacalcidol] (49.9188 µM)  0.469
16. CCOC(=O)C1=C(COCCN)NC(C)=C(C(=O)OC)C1c1ccccc1Cl (stereo not given) [Amlodipine] (48.9134 µM)  0.481
17. CC(=O)OCC1OC([S-])C(OC(C)=O)C(OC(C)=O)C1OC(C)=O.CC[PH+](CC)CC.[Au+] (stereo not given) [Auranofin] (29.4771 µM)  0.52

same assay, conditions: temperature: 30 C; YPD; JTY2953 pdr5 snq2 (sensitized); drug added to: actively dividing cells; 6 h

In order of rising “fraction of cells in G1 phase” value:
1. OCCN1CCN(CCCN2c3ccccc3Sc3ccc(C(F)(F)F)cc32)CC1 [Fluphenazine 2HCl] (45.711 µM)  0.327
2. O=C1NCN(c2ccccc2)C12CCN(CCCC(c1ccc(F)cc1)c1ccc(F)cc1)CC2 [Fluspirilene] (42.0533 µM)  0.338
3. CCC(C)(C)C(=O)O[C@H]1C[C@@H](C)C=C2C=C[C@H](C)[C@H](CC[C@@H]3C[C@@H](O)CC(=O)O3)[C@H]21 [Simvastatin] (47.7808 µM)  0.354
4. C=C1/C(=C\C=C2/CCC[C@]3(C)[C@@H]([C@H](C)/C=C/[C@@H](O)C4CC4)CC[C@@H]23)C[C@@H](O)C[C@@H]1O [Calcipotriene] (48.471 µM)  0.375
5. CCN(CC)CCOc1ccc(C(=C(Cl)c2ccccc2)c2ccccc2)cc1 [Clomiphene citrate] (49.2645 µM)  0.388
6. CCCCc1oc2ccccc2c1C(=O)c1cc(I)c(OCCN(CC)CC)c(I)c1 [Amiodarone] (30.9922 µM)  0.388
7. COC(=O)C1=C(C)NC(C)=C(C(=O)OCCCN2CCC(c3ccccc3)(c3ccccc3)CC2)[C@H]1c1cccc([N+](=O)[O-])c1 [Niguldipine HCl] (30.9502 µM)  0.389
8. CC/C(=C(/CC)c1ccc(O)cc1)c1ccc(O)cc1 [Diethylstilbestrol] (74.5271 µM)  0.42
9. Clc1ccc(C(Cn2ccnc2)OCc2ccsc2Cl)c(Cl)c1 (stereo not given) [Tioconazole] (51.5839 µM)  0.427
10. C[C@H](CS)C(=O)N1CCC[C@H]1C(=O)O [Captopril] (92.0434 µM)  0.436
11. CCOC(=O)N1CCC(=C2c3ccc(Cl)cc3CCc3cccnc32)CC1 [Loratadine] (52.2338 µM)  0.448
12. Clc1ccc(COC(Cn2ccnc2)c2ccc(Cl)cc2Cl)c(Cl)c1 (stereo not given) [Miconazole] (48.0611 µM)  0.467
13. CSc1ccc2c(c1)N(CCC1CCCCN1C)c1ccccc1S2 (stereo not given) [Thioridazine HCl] (53.969 µM)  0.469
14. COC1=C(OC)C(=O)C(CCCCCCCCCCO)=C(C)C1=O [Idebenone] (59.0933 µM)  0.472
15. COc1ccc(-c2cc(=S)ss2)cc1 [Anethole-trithione (anetholtrithion)] (83.2062 µM)  0.486
16. CN(C)CCOc1ccc(/C(=C(/CCCl)c2ccccc2)c2ccccc2)cc1 [Toremifene] (49.2645 µM)  0.524
17. COc1ccc(CN2CCN(C(c3ccc(F)cc3)c3ccc(F)cc3)CC2)c(OC)c1OC [Lomerizine HCl] (42.685 µM)  0.558
18. COC(=O)C1=C(C)NC(C)=C(C(=O)OCC(C)C)C1c1ccccc1[N+](=O)[O-] (stereo not given) [Nisoldipine] (51.4901 µM)  0.587
19. CCCCCCCCCCCCCCCCOP(=O)([O-])OCC[N+](C)(C)C [Miltefosine] (49.0703 µM)  0.596
20. CCOC(=O)C1=C(C)NC(C)=C(C(=O)OC)C1c1cccc(Cl)c1Cl (stereo not given) [Felodipine] (52.0478 µM)  0.609
21. COc1cccc2c1C(=O)c1c(O)c3c(c(O)c1C2=O)C[C@@](O)(C(=O)CO)C[C@@H]3O[C@H]1C[C@H](N)[C@H](O)[C@H](C)O1 [Doxorubicin HCl] (34.4828 µM)  0.618
22. C[C@]12CCC(=O)C=C1C=C[C@@H]1[C@@H]2CC[C@@]2(C)[C@H]1CC[C@@]21CCC(=O)O1 [Canrenone] (58.7429 µM)  0.649
23. C=C1/C(=C\C=C2/CCC[C@]3(C)[C@@H]([C@H](C)CCCC(C)C)CC[C@@H]23)C[C@@H](O)C[C@@H]1O [Alfacalcidol] (49.9188 µM)  0.651
24. CCOC(=O)C1=C(COCCN)NC(C)=C(C(=O)OC)C1c1ccccc1Cl (stereo not given) [Amlodipine] (48.9134 µM)  0.673
25. CC1=C(/C=C/C(C)=C/C=C/C(C)=C/C(=O)Nc2ccc(O)cc2)C(C)(C)CCC1 [Fenretinide] (51.0779 µM)  0.681
26. CCc1nn(CCCN2CCN(c3cccc(Cl)c3)CC2)c(=O)n1CCOc1ccccc1 [Nefazodone] (42.5515 µM)  0.688
27. Clc1ccc(Nc2nnc(Cc3ccncc3)c3ccccc23)cc1 [Vatalanib] (57.6664 µM)  0.691
28. OC(Cn1cncn1)(Cn1cncn1)c1ccc(F)cc1F [Fluconazole] (65.3004 µM)  0.711
29. COC(=O)[C@H](c1ccccc1Cl)N1CCc2sccc2C1 [Clopidogrel sulfate] (62.1449 µM)  0.719
30. Fc1ccc(C(c2ccc(F)cc2)N2CCN(C/C=C/c3ccccc3)CC2)cc1 [Flunarizine-2HCl] (41.8936 µM)  0.761
31. O=C1CCc2ccc(OCCCCN3CCN(c4cccc(Cl)c4Cl)CC3)cc2N1 [Aripiprazole] (44.6034 µM)  0.762
32. O=c1[nH]c2ccccc2n1CCCN1CCN(C(c2ccccc2)c2ccccc2)CC1 [Oxatomide] (46.886 µM)  0.791
33. CC(=O)OCC1OC([S-])C(OC(C)=O)C(OC(C)=O)C1OC(C)=O.CC[PH+](CC)CC.[Au+] (stereo not given) [Auranofin] (29.4771 µM)  0.959
